# About 410 targets per protein were measured; listed, in parts, are those with the strongest signals and a random draw of the rest.
# Key:
# Test in all cases: glycan array binding signal (z-score within array); higher = stronger binding
# Details in all cases: glycan notation: IUPAC condensed, linker removed
# [1] = target: Fuc(a1-2)Gal(b1-3)GalNAc(b1-3)Gal(a1-4)Gal(b1-4)Glc
# Outline: (§1)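 Glycan array data came from 3228 arrays in the Consortium for Functional Glycomics database, and only arrays with an available protein sequence were kept. Glycan names were put into IUPAC-condensed notation, and columns mapping to the same glycan were averaged. The binding signal is a within-array Z-score, averaged across arrays of one protein sequence run at different concentrations or buffers and across linkers. A negative Z-score can be read as non-binding.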
# [2] = target: Fuc(a1-2)Gal(b1-3)GlcNAc(b1-3)[Gal(b1-4)GlcNAc(b1-6)]Gal(b1-4)Glc
# Outline: as §1
# [3] = target: Fuc(a1-2)Gal(b1-3)[Fuc(a1-4)]GlcNAc(b1-2)Man(a1-3)[Fuc(a1-2)Gal(b1-3)[Fuc(a1-4)]GlcNAc(b1-2)Man(a1-6)]Man(b1-4)GlcNAc(b1-4)[Fuc(a1-6)]GlcNAc(b1-4)[Fuc(a1-6)]GlcNAc
# Outline: as §1
# [4] = target: Fuc(a1-2)Gal(b1-4)GlcNAc(b1-3)GalNAc
# Outline: as §1
# [5] = target: Fuc(a1-2)Gal(b1-4)GlcNAc(b1-3)[Fuc(a1-2)Gal(b1-4)GlcNAc(b1-6)]GalNAc
# Outline: as §1
# [6] = target: Fuc(a1-2)Gal(b1-4)GlcNAc(b1-3)[Fuc(a1-3)[Gal(b1-4)]GlcNAc(b1-6)]Gal(b1-4)Glc
# Outline: as §1
# [7] = target: Fuc(a1-2)Gal(b1-4)[Fuc(a1-3)]GlcNAc
# Outline: as §1
# [8] = target: Fuc(a1-2)[Gal(a1-3)]Gal(b1-3)GlcNAc(b1-6)GalNAc
# Outline: as §1
# [9] = target: Fuc(a1-2)[Gal(a1-3)]Gal(b1-4)GlcNAc(b1-2)Man(a1-3)[Fuc(a1-2)[Gal(a1-3)]Gal(b1-4)GlcNAc(b1-2)Man(a1-6)]Man(b1-4)GlcNAc(b1-4)GlcNAc
# Outline: as §1
# [10] = target: Fuc(a1-2)[Gal(a1-4)]Gal(b1-4)GlcNAc
# Outline: as §1
# [11] = target: Fuc(a1-2)[GalNAc(a1-3)]Gal(b1-4)GlcNAc(b1-6)GalNAc
# Outline: as §1
# [12] = target: Gal(a1-3)Gal(b1-3)GlcNAc
# Outline: as §1
# [13] = target: Gal(a1-3)Gal(b1-3)GlcNAc(b1-2)Man(a1-3)[Gal(a1-3)Gal(b1-3)GlcNAc(b1-2)Man(a1-6)]Man(b1-4)GlcNAc(b1-4)GlcNAc
# Outline: as §1
# [14] = target: Gal(a1-3)[Gal(a1-4)]Gal(b1-4)GlcNAc
# Outline: as §1
# [15] = target: Gal(a1-4)GlcNAc
# Outline: as §1
# [16] = target: Gal(b1-3)GlcNAc(b1-3)Gal(b1-4)GlcNAc(b1-6)[Gal(b1-3)GlcNAc(b1-3)]Gal(b1-4)Glc
# Outline: as §1
# [17] = target: Gal(b1-3)[Fuc(a1-4)]GlcNAc(b1-2)Man(a1-3)[Gal(b1-3)[Fuc(a1-4)]GlcNAc(b1-2)Man(a1-6)]Man(b1-4)GlcNAc(b1-4)[Fuc(a1-6)]GlcNAc
# Outline: as §1
# [18] = target: Gal(b1-4)Glc
# Outline: as §1
# [19] = target: Gal(b1-4)Glc6S
# Outline: as §1
# [20] = target: Gal(b1-4)GlcNAc(b1-3)Gal(b1-3)GlcNAc
# Outline: as §1
# [21] = target: Gal(b1-4)GlcNAc(b1-3)Gal(b1-4)GlcNAc(b1-2)[Gal(b1-4)GlcNAc(b1-3)Gal(b1-4)GlcNAc(b1-6)]Man(a1-6)[Gal(b1-4)GlcNAc(b1-3)Gal(b1-4)GlcNAc(b1-2)Man(a1-3)]Man(b1-4)GlcNAc(b1-4)[Fuc(a1-6)]GlcNAc
# Outline: as §1
# [22] = target: Gal(b1-4)GlcNAc(b1-3)Gal(b1-4)GlcNAc(b1-3)Gal(b1-4)GlcNAc(b1-3)Gal(b1-4)GlcNAc(b1-3)Gal(b1-4)GlcNAc(b1-3)Gal(b1-4)GlcNAc(b1-2)Man(a1-3)[Gal(b1-4)GlcNAc(b1-3)Gal(b1-4)GlcNAc(b1-3)Gal(b1-4)GlcNAc(b1-3)Gal(b1-4)GlcNAc(b1-3)Gal(b1-4)GlcNAc(b1-3)Gal(b1-4)GlcNAc(b1-2)Man(a1-6)]Man(b1-4)GlcNAc(b1-4)GlcNAc
# Outline: as §1
# [23] = target: Gal(b1-4)GlcNAc(b1-3)Gal(b1-4)GlcNAc(b1-3)GalNAc
# Outline: as §1
# [24] = target: Gal(b1-4)GlcNAc(b1-3)[Gal(b1-4)GlcNAc(b1-6)]Gal(b1-4)GlcNAc
# Outline: as §1
# [25] = target: Gal4S(b1-4)GlcNAc
# Outline: as §1
# [26] = target: Gal6S(b1-3)GlcNAc
# Outline: as §1
binder,measurement,setting,value
PX14375F-bfa-539-21-539 (Bacteroides fragilis) (protein) EDFLQKDPPSSPSQSVFWQKKSDFESALAGTYSVMYSGVFSQIMPCLDGLTDNAIVQHSEGTYGWAKTIAQGDLTPNQGGFVTDIYGNCYKGIARVHILMEQLDQYTGSDISADEKKFMLAQCKALRGYFYSWLYQCYKEVPVVTQSLDLNTMYQPKATRAEVLNRVMTDYDEAISELPDKLYSDSQTSGRFTVSAVKALKARILLFDAYDSNGKAISSKMEEVLTLLQSIKGYSLAARVRDNFISEKQLASPEIMFSVRFLRPNLTHSMDLYYGAWAVLDPTRNMVDAFECTDGKPWGESPLTVRPDESILYGNDDALKKAERAKMFMNRDRRLYESVNHSMMANFVDDGFKDEEVQVNESNNKGPTGFSALKYVQPTDVTPGYSTVSDADIVVLRYAHVLLMIAEAENEAHGATTTALNAINEVRTRSGQPAIEAGISQDDLRERIRNEWRIETCFEGLRYFQLKRWKLMDKRVNGVEDPAYPGYIKVYKPAFEFFPIPQSEIDKAGGVLKQDPAYE,glycan array binding signal (z-score),[1],1.21
same,glycan array binding signal (z-score),[2],-0.583
same,glycan array binding signal (z-score),[3],0.238
same,glycan array binding signal (z-score),[4],0.334
same,glycan array binding signal (z-score),[5],0.212
same,glycan array binding signal (z-score),[6],0.539
same,glycan array binding signal (z-score),[7],-0.409
same,glycan array binding signal (z-score),[8],-0.329
same,glycan array binding signal (z-score),[9],6.22
same,glycan array binding signal (z-score),[10],2.7
same,glycan array binding signal (z-score),[11],-0.169
same,glycan array binding signal (z-score),[12],-0.042
same,glycan array binding signal (z-score),[13],2.35
same,glycan array binding signal (z-score),[14],3.97
same,glycan array binding signal (z-score),[15],-0.504
same,glycan array binding signal (z-score),[16],-0.107
same,glycan array binding signal (z-score),[17],2.29
same,glycan array binding signal (z-score),[18],-0.577
same,glycan array binding signal (z-score),[19],0.083
same,glycan array binding signal (z-score),[20],-0.243
same,glycan array binding signal (z-score),[21],5.95
same,glycan array binding signal (z-score),[22],4.05
same,glycan array binding signal (z-score),[23],2.44
same,glycan array binding signal (z-score),[24],0.637
same,glycan array binding signal (z-score),[25],-0.679
same,glycan array binding signal (z-score),[26],-0.321
